HT1080 IDH1KD tx – qHTS for induction of synthetic lethality in tumor cells producing 2HG: qHTS for the HT-1080-IDH1KD cell line; HT-1080 IDH1 knockdown viability, ATP luminescence, 48 h; Potency, µM (titrated, usually from 46.1 µM), without a hit: at the top dose activity, negative = toxicity, hits mostly cytotoxic; 2% of 360,000 active;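 further: potency means the concentration at half of the fitted maximal effect; 0% = DMSO wells and -100% = cell-free medium wells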
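Viability of IDH1-knockdown HT-1080 fibrosarcoma cells was assessed by CellTiter-Glo after 48 h at 37 °C with titrated compound; concentration-effect curves were classified by fit quality and response size.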
TDP1 cell noCPT – qHTS for Inhibitors of human tyrosyl-DNA phosphodiesterase 1 (TDP1): qHTS in cells in absence of CPT; Potency, µM (highest dose often 46.2 µM), inactives show at the top dose activity change, negative = growth inhibition, hits mostly inhibitors; 15% of 420,000 active; AID 686978, 2013; DT40 Tdp1-/- hTDP1 cells, no CPT, ATP luminescence, 48 h; further: potency means the concentration at half of the fitted maximal effect; nearly all actives have a fitted effect of over 55% in size
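No-CPT arm: Tdp1-/-;hTDP1 DT40 cells (400/well) plus compounds, incubated ≥48 hr at 37 °C. Readout CellTiter-Glo luminescence.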
TDP1 cell CPT – qHTS for Inhibitors of human tyrosyl-DNA phosphodiesterase 1 (TDP1): qHTS in cells in presence of CPT; 12% of 420,000 active; chicken DT40 Tdp1-/-;hTDP1 cells + 20 nM CPT, ATP luminescence, 48 h; Potency, µM (highest dose often 46.2 µM), without a hit: top-dose activity change, negative = growth inhibition, usual class: inhibitors; further: potency means the concentration at half of the fitted maximal effect; nearly all actives have a fitted effect of over 55% in size
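Chicken DT40 Tdp1-/- cells complemented with human TDP1, 400 cells/well, exposed to compounds plus 20 nM camptothecin for at least 48 h at 37 C; viability read as ATP content by CellTiter-Glo luminescence.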
IL-1B inflam inh – qHTS for Inhibitors of Inflammasome Signaling: IL-1-beta AlphaLISA Primary Screen; THP-1 LPS/ATP IL-1B secretion, AlphaLISA, 16 h; stronger effect = lower value; activity change, % at 57.5 µM; 4.7% of 360,000 active; AID 743279, 2014; in the data active means activity change below about -50%; inconclusive means mostly about -30% to -49%
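THP-1 cells pretreated 1 hr with compounds (up to 57.5 uM final), then stimulated with LPS (250 ng/mL final) plus ATP (1.25 mM final); secreted IL-1B measured by AlphaLISA after 16 hr, decreased signal indicating inhibition.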
HT1080-NT tox – qHTS for induction of synthetic lethality in tumor cells producing 2HG: qHTS for the HT-1080-NT fibrosarcoma cell line | Potency, µM (series often up to 46.1 µM), for inactives: at the top dose activity, negative = less viability, usual class: cytotoxic | HT-1080-NT fibrosarcoma viability, CellTiter-Glo ATP luminescence, 48 h | AID 686970, 2013 | 1.6% of 360,000 active;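 further: NT is the 2HG producing partner of a matched IDH1 knockdown line; potency means the concentration at half of the fitted maximal effect; 0% = DMSO-treated cells and -100% = media-only wells without cells; nearly all actives have a fitted effect of over 55% in size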
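A 48-hour cytotoxicity screen used HT-1080-NT cells plated 2 hours before compound delivery. ATP-based CellTiter-Glo luminescence measured viability, normalized to DMSO and no-cell controls.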
Numbers without * were called inactive; ? = inconclusive; / = not tested or not shown; ! = a repeat was not active. Most compounds without a hit are left out; they make up all but 19% or so of the library. Unless noted, the call rests on the fitted dose curve; in most records, active means well fitted curve in the direction sought with a large enough effect; inconclusive means small, poorly fitted or top-dose-only effect, or another doubt; inactive means no such curve, though single readings can be large; an effect the other way counts as inactive or inconclusive. Unless noted, on the % scale 0 is the no-effect control and ±100 the full control effect.

SMILES	HT1080 IDH1KD tx	TDP1 cell noCPT	TDP1 cell CPT	IL-1B inflam inh	HT1080-NT tox
O=C1C2C(C(=O)N1/N=C/c1ccc(N3CCCCC3)o1)C1C=CC2C12CC2 (centres undefined)	11%	15µM*	18µM*	-26	9%
CC(=O)N1CCN(CC(O)COc2ccc(S(=O)(=O)N3CCOCC3)cc2)CC1 (centres undefined)	7%	-6%	-12%	14	14%
COc1ccccc1N1CCN(/N=C/c2ccccc2C(=O)O)CC1	-4%	29%	-11%	7	4%
O=[N+]([O-])c1cccc(-c2nnc(-c3ccccc3F)o2)c1	11%	15%	-11%	5	6%
Cc1ccc(CNc2nc3ccc(Cl)cc3n3nnnc23)cc1	/	-9%	-9%	/	/
COC(=O)[C@H]1C[C@@H]1[C@H](NC(=O)c1cc(C)on1)c1ccccc1	2%	3%	0%	16	3%
CC(NC(=O)Cc1ccc(-c2ccccc2)cc1)c1ccccc1 (centres undefined)	-23%	?	26µM*	-22	-6%
CN(C)CCCN1c2ccccc2Sc2ccccc21	?	18µM*!	16µM*	?	?
CS(=O)(=O)c1nc(S(=O)(=O)c2ccc(Cl)cc2)c(N2CCCCC2)s1	-2%	-22%	?	-63*	14%
C(=N\Nc1nc2ccccc2s1)/c1cccs1	11µM*	?	16µM*	?	10µM*
O=C(O)Cc1ccc(C(=O)c2ccccc2)s1	-8%	-4%	1%	-8	-7%
COc1ccc(NC2=Nc3cccc4cccc2c34)cc1	-10%	26µM*	?	-8	-1%
CCOC(=O)C(C)C1(O)c2ccccc2-c2ncccc21 (centres undefined)	-1%	-11%	4%	3	0%
CCc1c(C)sc(NC(=O)c2cc(-c3ccc(OC)cc3)on2)c1C#N	/	-3%	0%	/	/
O=C(O)CCn1cc(/C=C\C(=O)c2ccc(Cl)cc2)c(-c2cccc(Br)c2)n1	?	18µM*	?	-93*	-18%
Cc1cc(C)cc(-n2nnc(-c3nsc(NC(=O)c4ccccc4Cl)n3)c2C)c1	/	?	-30%	/	/
Cc1ccccc1-c1noc(CCC(=O)Nc2cccc(C)c2C)n1	/	16µM*	-10%	/	/
COc1cccc(C(=Cc2ccc([N+](=O)[O-])cc2)C(=O)O)c1	10%	?	?	25	5%
O=C1c2ccccc2C(=O)N1CC(O)Cn1nnc2ccccc21 (centres undefined)	4%	-1%	1%	19	-1%
COc1ccc(C(=O)NCCn2cc(SCC(=O)Nc3ccc4c(c3)OCCO4)c3ccccc32)cc1	/	21µM*	?	/	/
COc1cc(/C=C(/C#N)C(=O)NCCc2c[nH]c3ccccc23)ccc1OCc1ccccc1F	-8%	?	12µM*	10	-2%
COc1cc(Cl)ccc1OCc1cc(C(=O)NC(C)Cc2cccnc2)no1 (centres undefined)	0%	?	?	-7	-10%
CCOC(=O)c1[nH]ncc1CN1CCCC(C(=O)c2ccc(C(C)(C)C)cc2)C1 (centres undefined)	8%	?	?	-8	2%
CCn1nc(C)c2c(-c3ccccc3)cc(=O)n(C(C)C(=O)NCCC(C)C)c21 (centres undefined)	/	?	18µM*	/	/
COc1ccc(C)cc1NC(=O)CCS(=O)(=O)c1cc2c3c(c1)CCN3C(=O)CC2	/	-27%	?	/	/
SMILES	HT1080 IDH1KD tx	TDP1 cell noCPT	TDP1 cell CPT	IL-1B inflam inh	HT1080-NT tox
CN(C)c1ccc(NC(=O)c2ccc([N+](=O)[O-])cc2Cl)cc1	3%	-22%	9%	-4	10%
CCOc1ccc(CCNC(=O)COC(=O)c2ccc(S(=O)(=O)N3CCCC3)cc2)cc1OCC	-3%	-2%	-13%	-16	0%
Cc1nn(Cc2c(F)c(F)c(F)c(F)c2F)c(C)c1NC(=O)c1ccc(COc2cc(Cl)ccc2Cl)cc1	-21%	?	?	20	-14%
CC1=CCC2CC1C2(C)C (centres undefined)	/	0%	1%	/	/
C[C@@]12C(=O)OC(=O)[C@@]1(C)[C@@H]1CC[C@@H]2O1	/	30µM*	30µM*	/	/
O=C(Oc1ccc(N(Cc2cccs2)C2=NS(=O)(=O)c3ccccc32)cc1)c1ccc(Cl)cc1	-6%	18µM*	?	-2	-2%
Cc1ccc(-c2nn(-c3ccc(F)cc3)cc2C(=O)N(C)CC(=O)Nc2ccc(N3CCOCC3)cc2)cc1	-6%	15µM*	?	14	-7%
COc1ccccc1NC(=O)C1CCN(S(=O)(=O)c2cn(C)cn2)CC1	/	-11%	-1%	/	/
O=C(CC1NCCN(Cc2ccccc2)C1=O)Nc1ccccc1 (centres undefined)	-5%	-7%	-3%	3	-2%
CCOC(=O)[C@H](CCc1ccccc1)N[C@H]1CCc2ccccc2N(CC(=O)O)C1=O	-1%	21µM*!	?	10	19%
CC(C)C1C(=O)N(Cc2cn(CCC3OCCCO3)nn2)CCS(=O)(=O)N1Cc1ccc(-c2ccncc2)cc1 (centres undefined)	-6%	?	?	1	-2%
COC(=O)c1cc(CNC(=O)Cc2ccsc2)ccc1OC	2%	2%	3%	20	7%
CCOC(=O)NNC(=O)C1CCC(C)CC1 (centres undefined)	2%	?	-13%	-5	13%
O=C(CCc1ccccc1)N[C@@H]1c2ccccc2CC[C@H]1OCc1ccccc1	-25%	12µM*	?	-7	?
C=C1[C@@H](O)[C@H](CC(C)C)N(Cc2ccccc2Br)S1(=O)=O	?	18µM*	5µM*	?	23µM*
O=C1c2ccccc2CCC12OC2c1ccc([N+](=O)[O-])cc1 (centres undefined)	-8%	?	?	-12	-2%
O=C(N=Nc1c(O)[nH]c2ccc(Br)cc12)c1ccccc1-n1cccc1	2.2µM*	2.6µM*	4.6µM*	2	2.8µM*
CCOc1ccc2nc(NC(=O)c3nc(SCc4ccccc4C)ncc3Cl)sc2c1	/	2.9µM*	13µM*	/	/
COc1ccc(CCn2c(N)c(C#N)c3nc4ccccc4nc32)cc1OC	-9%	13µM*	21µM*	-9	-12%
Cc1cc(NC(=O)Nc2cccc(Cl)c2)n(-c2ccccn2)n1	?	18µM*	?	-73*	?
